The record followed here is US20120264815, “REVERSIBLE PLATELET INHIBITION” (DUKE UNIVERSITY, published 2012).

For this assay, the target named is von Willebrand factor (VWF) (Homo sapiens, UniProt P04275 P04275:764-2813). The experiment in a line: filter; binding decreased. To be noted: tags: Haematologic Technologies Inc. (factor VIII free); label: 5'-32P; ssRNA; 2'-F pyrimidines. How it is done:
Dissociation constants (Kd) of each truncate were determined using double-filter nitrocellulose filter binding assays (Pergolizzi et al, Blood 108:862-869 (2006)). All binding studies were performed in binding buffer F (20 mM HEPES, pH 7.4, 150 mM NaCl, 2 mM CaCl₂, and 0.1% BSA) at 37° C. Human purified VWF (with factor VIII and factor VIII free) was purchased from Haematologic Technologies Inc. (Essex Junction, VT) and used in the double-filter nitrocellulose filter binding assay to determine the Kd of individual clones. Briefly, RNA was dephosphorylated using bacterial alkaline phosphatase (Gibco BRL, Gaithberg, Md.) and end-labeled at the 5′ end with T4 polynucleotide kinase (New England Biolabs, Beverly, Mass.) and [γ³²P] ATP (Amersham Pharmacia Biotech, Piscataway, N.J.). Direct binding was performed by incubating ³²P—RNA with VWF in physiological buffer+1 mg/ml BSA at 37° C. for 5 min. The fraction of the nucleic acid-protein complex which bound to the nitrocellulose membrane was quantified with a phosphoimager (Molecular Dynamics, Sunnyvale, Calif.).
For “GGGAGGACGAUGCGGUGGACGAACUGCCCUCAGCUACUUUCAUGUUGCUGACGCACAGACGACUCGCUGAGG”, the binding signal amounted to 50 % Bmax.

“GGGAGGACGAUGCGGUGGACGAACUGCCCUCAGCUACUUUCAUGUUGCUGACGCACAGACGACUCG” showed a binding signal of 28 % Bmax.

In turn, “GGGAGGACGAUGCGGUGGACGAACUGCCCUCAGCUACUUUCAUGUUGCUGACGCACAGACAGC” displayed a binding signal of 36 % Bmax.

As to “GGGAGGACGAUGCGGUGGACGAACUGCCCUCAGCUACUUUCAUGUUGCUGACGCACAGA”, the binding signal came out at 22 % Bmax.

“GGGAGGAACUGCCCUCAGCUACUUUCAUGUUGCUGACGCACAGACGACUCGCUG” yielded a binding signal of 45 % Bmax.

“GGGAGGACGAUGCGGUGGACGAACUGCCCUCAGCUACUUUCAUGUUGCUGACGCACAGACGACUCGCUG” showed a binding signal of 50 % Bmax.

“GGGAGGACGAACUGCCCUCAGCUACUUUCAUGUUGCUGACGCACAGACGACUCGCUG” returned a binding signal of 58 % Bmax.
